# Compound activity: PubChem, The Scripps Research Institute Molecular Screening Center
# SRC2 inh = human SRC2 (NCOA2) inhibition; Q15596; HEK293 GAL4-SRC2 luciferase reporter, luminescence; inhibition, % at 9 µM; 0.17% of 370,000 active;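 active means inhibition above the mean inhibition of all tested compounds plus 3 SD, set per campaign, cut at about 52% in these data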;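 further: 0% = DMSO treated cells and 100% = cells given Gossypol at 36 µM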
# NCOA3 inh = inhibits human SRC3 coactivator; Q9Y6Q9; HEK293 GAL4-SRC3 luciferase reporter, luminescence; inhibition, % at 3.6 µM; 0.17% of 360,000 active;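 active means inhibition above a per-campaign cutoff, the mean of all compounds plus 3 SD, cut at about 60% in these data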;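 further: 0% = DMSO-treated cells and 100% = gossypol-treated cells at 36 µM; higher means less SRC3-driven luciferase light from the GAL4 reporter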
# COUP-TFII inh = inhibitors of human COUP-TFII (NR2F2); P24468; HEK293T NGFI-A luciferase reporter, luminescence; inhibition, % at 8.6 µM; 0.7% of 370,000 active; AID 686940;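 active means inhibition above a per-plate cutoff, mean inhibition of test wells between control levels plus 3 SD, cut at about 38% in these data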;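 further: cells cotransfected with COUP-TFII expression vector driving the NGFI-A reporter; 0% = median of COUP-TF2 test wells and 100% = reporter-only cells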
# SRC1 inh = inhibits human SRC1 coactivator | Q15788 | HEK293 GAL4-SRC1 luciferase reporter, luminescence | inhibition, % at 3.6 µM | 0.12% of 360,000 active;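 active means inhibition above the campaign mean plus 3 SD, with each screening campaign given its own cutoff, cut at about 60% in these data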;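 further: 0% = DMSO treated cells and 100% = gossypol at 36 µM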
# GalR3 antag = antagonists of human GalR3; O60755; HEK293 GalR3-CNG cAMP membrane potential fluorescence; galR3 body fused to GalR1 C-terminus; inhibition, % at 3 µM; 0.44% of 360,000 active; AID 651719;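 active means inhibition above the screen-wide average plus 3 SD, cut at about 13% in these data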;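 further: forskolin and galanin both at EC90 stimulate the cells; cAMP rise reported by CNG channel membrane potential dye signal; 0% = forskolin plus galanin with DMSO and 100% = forskolin alone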
# Target sequence (O60755 1-299 limits assumed): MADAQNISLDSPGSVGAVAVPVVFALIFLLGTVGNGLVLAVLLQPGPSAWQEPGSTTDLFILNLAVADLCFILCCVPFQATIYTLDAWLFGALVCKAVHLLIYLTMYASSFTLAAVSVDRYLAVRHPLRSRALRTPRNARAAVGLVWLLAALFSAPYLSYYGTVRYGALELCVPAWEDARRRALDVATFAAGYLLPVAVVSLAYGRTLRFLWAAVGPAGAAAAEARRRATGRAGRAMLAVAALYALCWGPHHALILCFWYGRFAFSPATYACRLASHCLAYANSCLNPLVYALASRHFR
# NR5A2 inv ag = inverse agonists of human LRH-1 (NR5A2) | inhibition, % at 3.6 µM | 0.13% of 360,000 active | HEK293T StAR-luciferase reporter, LRH-1 transfected, 24 h | AID 602396 | O00482;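 active means inhibition above the mean inhibition of all tested compounds plus 3 SD, cut at about 73% in these data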;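 further: 0% = DMSO wells and 100% = reporter-only cells lacking LRH-1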
# The depositor's hits bear a star; . = not tested or not shown. In the library only some 1.1% were active in any assay of this set; here they are far more common.
SMILES,SRC2 inh,NCOA3 inh,COUP-TFII inh,SRC1 inh,GalR3 antag,NR5A2 inv ag
Nc1ncn([C@@H]2O[C@H](CO)[C@@H](O)[C@H]2O)c(=O)n1,34.4,78.5*,0.0,65.5*,-1.5,74.7*
Cc1ccc(NC(=O)Cn2cccc2C2=NC(c3ccccc3)CO2)cc1C (stereo unspecified),100.2*,-2.6,-1.0,9.7,1.6,-15.7
COCc1cc(N2CCN(C(=O)OC(C)(C)C)C[C@@H]2C)ccc1N1CC[C@H](O)C1,-26.9,.,-3.5,.,-4.1,.
Cc1cccc(Cl)c1NC(=O)NCCCN1CCOCC1,-8.6,.,-15.4,.,-1.0,.
CC(C)(C)c1ccc(S(=O)(=O)N2CCCC2C(=O)N2CCN(c3ccccc3)CC2)cc1 (stereo unspecified),-2.0,.,14.9,.,.,.
Cc1ccc(CN2C(=O)CCC2C(=O)NCCCN2CCOCC2)cc1 (stereo unspecified),10.4,-1.6,6.4,-14.7,-2.3,8.7
NC(=O)C(C(=O)/C=C/c1ccc(Cl)cc1)=C1SCCS1,-11.8,65.7*,-13.6,43.7,-0.1,25.1
S=C(NCCCCN(Cc1ccc(Cl)cc1)c1ccc(Br)cn1)NCCCc1cnc[nH]1,40.6,60.0,29.4,36.6,-5.0,95.3*
COC(=O)C1CCCCN1C(=O)c1cc(COc2cccc3cccnc23)on1 (stereo unspecified),-11.9,22.0,-8.8,6.1,1.1,-0.1
O=C(NCCCn1ccnc1)C(=O)NCC(c1ccco1)N1CCN(c2ccc(F)cc2)CC1 (stereo unspecified),2.5,6.1,3.7,-16.5,12.8*,0.0
Cc1occc1-c1n[nH]c(=S)n1C,-26.2,14.4,-0.3,-26.5,13.1*,1.3
Oc1ccccc1N=Nc1ccccc1O,20.8,69.0*,-58.6,33.6,-2.2,35.8
CN(C)S(=O)(=O)c1ccc(C(=O)Nc2nnc(-c3cccs3)o2)cc1,-3.3,-5.2,-1.2,-7.5,2.2,-17.3
CN1CCCCC(NC(=O)c2cccc(F)c2)C1=O (stereo unspecified),15.3,.,7.6,.,-8.9,.
CCOC(=O)c1ccc(N=Cc2cnc(N)nc2N)cc1,-7.7,1.7,0.5,-1.6,-6.4,87.8*
CC1CN(S(=O)(=O)c2ccc(C(=O)NCCCn3ccnc3)cc2)CC(C)O1 (stereo unspecified),47.5,54.3,8.2,62.3*,-5.2,67.0
CC(C)C[C@H](NC(=O)c1ccc(Cl)cc1Cl)C(=O)N1CCC[C@H]1C(=O)NCc1ccccc1,-1.4,.,3.0,.,-7.0,.
Nc1nc(=S)c2ncn([C@@H]3O[C@H](CO)[C@@H](O)[C@H]3O)c2[nH]1,-15.9,55.0,-14.6,44.2,3.3,80.8*
O=S(=O)(c1cccs1)N1CCN(CC(O)COc2cc(Cl)ccc2Cl)CC1 (stereo unspecified),18.5,22.4,4.5,10.8,68.5*,16.8
CS(=O)(=O)c1ccc(Sc2nc3ccccc3s2)c([N+](=O)[O-])c1,.,73.0*,.,11.1,.,20.2
Cc1ccc2ccc3ccc(C)nc3c2n1,3.5,56.4,21.0,52.9,.,88.9*
CCCC[C@H](C(=O)N(CC)c1ccccc1)[C@@H](O)c1ccc(Cl)cc1,9.1,.,6.8,.,.,.
Cc1cc(O)c(Sc2ncn[nH]2)cc1NS(=O)(=O)c1ccc(Cl)cc1,13.6,16.6,-9.9,12.3,1.8,-22.1
COc1cc(-c2nnc(-c3cc(-c4ccccc4)nc4ccccc34)o2)cc(OC)c1OC,93.5*,1.8,-4.6,-9.0,3.0,8.7
Cc1ccc(N2C(N)=C(C#N)C3(C(=O)N(C)c4ccccc43)C3=C2CC(C)(C)CC3=O)cc1Cl (stereo unspecified),-17.5,20.7,13.7,33.9,-5.6,19.0
COc1ccc(C(=O)NC2CC3CCCC(C2)N3CC(C)C)cc1 (stereo unspecified),95.3*,4.7,-13.9,2.3,-2.4,9.0
O=C(O)C1CCCN1c1nc(-c2ccc(Cl)c(Cl)c2)cc(C(F)(F)F)n1 (stereo unspecified),-15.5,72.4*,26.0,53.4,-2.5,91.9*
Cc1cc(=O)n(-c2ccc(C(=O)O)cc2)[nH]1,-11.3,2.0,14.9,7.6,-1.0,5.2
COc1ccc(OC[C@@H](O)CN2CCC(C(O)(c3ccccc3)c3ccccc3)CC2)cc1,15.8,.,3.3,.,.,.
CC(C)(C)OC(=O)N1Cc2ccccc2C[C@H]1C(=O)NCC(=O)Nc1ccc2c(c1)OCCO2,54.3*,60.2,23.6,41.5,-0.6,36.8
